Measured values taken from the supplement of paper PMC6555819.

Tests used:
Assay in all cases: PBM binding z-score (relative to random genomic background probes); higher = stronger binding; sequences stand for … in GC…GCGATTGACAGCGTAGAATGAAGG
[1] = tested on: RARb homodimer (NR concentration 270 nM)
In short: (§1)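 Binding z-scores take random background probes as their reference. They come from custom Agilent 4×180K protein-binding microarrays incubated 1 h with ligand-free nuclear receptor dimers, with antibodies against each partner (one per run) detecting binding. Scanned fluorescence was regression-normalized.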

[2] = tested on: RARg:RXRa (NR concentration 270 nM, RXRa partner concentration 90 nM)
In short: as §1

[3] = tested on: RARg homodimer (NR concentration 270 nM)
In short: as §1

[4] = tested on: RXRa DBDmut IVT, anti-RXR (DBD mutation: RXRa K156A/R161A, NR concentration 90 nM)
In short: as §1

[5] = tested on: RXRa homodimer (NR concentration 180 nM)
In short: as §1

[6] = tested on: THRa:RXRa (NR concentration 90 nM, RXRa partner concentration 90 nM)
In short: as §1

[7] = tested on: THRa homodimer (NR concentration 90 nM)
In short: as §1

[8] = tested on: VDR homodimer (NR concentration 270 nM)
In short: as §1

CGTCCAAGGTCAATGCTAGGTCAGTGAGAGCATT was tested, and the PBM binding z-score [1] was 5.01, the PBM binding z-score [2] was 7.45 and the PBM binding z-score [3] was 6.65. The PBM binding z-score [4] was 3.53, the PBM binding z-score [5] was 5.06 and the PBM binding z-score [6] was 4.37. It also gave a PBM binding z-score [7] of 2.87 and a PBM binding z-score [8] of 3.36.
With GCGACTGGGGCATCAGCAAGTTACCATAACTTAA the PBM binding z-score [1] was -0.0103, the PBM binding z-score [2] was 0.142 and the PBM binding z-score [3] was 0.0409. For the same sequence, the PBM binding z-score [4] was -0.018, the PBM binding z-score [5] was 0.208 and the PBM binding z-score [6] was -0.53. The PBM binding z-score [7] was -0.605 and the PBM binding z-score [8] was -0.296.
Work on CCGACTGGGGCAAAGGTTGCCATACTCAGTACGA yielded a PBM binding z-score [1] of 0.697, a PBM binding z-score [2] of 1.32 and a PBM binding z-score [3] of 0.395. The PBM binding z-score [4] was -0.142, the PBM binding z-score [5] was 1.32 and the PBM binding z-score [6] was 0.333. It also gave a PBM binding z-score [7] of -0.54 and a PBM binding z-score [8] of 0.111.
For CCTACTGGGACAAGGTCATTGATCAGTCAAAGCA, the PBM binding z-score [1] was 3.22, the PBM binding z-score [2] was 4 and the PBM binding z-score [3] was 3.34. It also gave a PBM binding z-score [4] of 1.7, a PBM binding z-score [5] of 3.71 and a PBM binding z-score [6] of 3.47. The PBM binding z-score [7] was 2.27 and the PBM binding z-score [8] was 3.29.
Work on CCAACTAGGTCAGAACAGGACAGTGAAGGATGAT yielded a PBM binding z-score [1] of 2.43, a PBM binding z-score [2] of 2.41 and a PBM binding z-score [3] of 3.03. It also gave a PBM binding z-score [4] of 1.3, a PBM binding z-score [5] of 1.22 and a PBM binding z-score [6] of 3.67. For the same sequence, the PBM binding z-score [7] was 0.727 and the PBM binding z-score [8] was 0.723.
Sequence TCAGACAGGTGGAGGTAACTCAGGTACGCAGTCG has a PBM binding z-score [1] of 0.41, a PBM binding z-score [2] of -0.00603 and a PBM binding z-score [3] of -0.245. For the same sequence, the PBM binding z-score [4] was 0.723, the PBM binding z-score [5] was 0.574 and the PBM binding z-score [6] was 1.48. For the same sequence, the PBM binding z-score [7] was 0.639 and the PBM binding z-score [8] was -0.21.
ATCGAGAGGTCGAGGTGAGTATAGAGAAAGGGAA showed a PBM binding z-score [1] of 2.04, a PBM binding z-score [2] of 3.39 and a PBM binding z-score [3] of 3.48. It also gave a PBM binding z-score [4] of 1.2, a PBM binding z-score [5] of 3.51 and a PBM binding z-score [6] of 2.76. The PBM binding z-score [7] was 0.486 and the PBM binding z-score [8] was 0.635.
